Experiment [1] deals with MILI (PIWIL2) piRISC loaded with L1MC piRNA (26 nt). Put plainly: pre-steady-state target cleavage rate (min^-1); guide: L1MC piRNA 5'p-UAACUAAAUACUAUGCAAGCUGUAGG; higher = faster piRNA-guided slicing of the target. In outline: (§1)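 The pre-steady-state cleavage rate came from a burst-and-steady-state fit to pooled data from three Cleave-'n-Seq trials, in which uncleaved targets were sequenced and normalised to depth and to weakly complementary targets. Each reaction held 0.1 nM transcribed, DNA-blocked target RNA library and 1 nM active affinity-purified piRISC carrying one synthetic guide, with or without 500 nM GTSF1 partner protein, in HEPES–potassium acetate buffer at 33 °C for 0–8 or 0–960 min. k3 was capped at 0.0001 min^-1.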

Experiment [2] deals with EfPiwi piRISC loaded with L1MC piRNA (26 nt). As to the kind of experiment: pre-steady-state target cleavage rate (min^-1); auxiliary factor: 500 nM Ephydatia muelleri Gtsf1; guide: L1MC piRNA 5'p-UAACUAAAUACUAUGCAAGCUGUAGG; MIWI and MILI are mouse PIWI proteins and EfPiwi is from a freshwater sponge; tags in brackets are library labels; higher = faster piRNA-guided slicing of the target. In outline:
as §1

Setting [3] is: auxiliary factor: 500 nM mouse GTSF1.
Where [4] appears, read: auxiliary factor: none (no GTSF1).

± gives the standard deviation.

UCCUGGAAGAGCUUGCAUUGUAUUUAGUUA: the “pre-steady-state target cleavage rate” value in experiment [1] (setting [3]) amounted to 0.208 ± 0.011; in experiment [1] (setting [4]), 0.00838 ± 0.0031; in experiment [2] it was 0.0104 ± 0.0029.
For UCCUGGAUCAGCUUGCAUAGUAGUUAGUUA, the “pre-steady-state target cleavage rate” value in experiment [1] (setting [3]) is 0.201 ± 0.016; in experiment [1] (setting [4]), 0.00826 ± 0.0022; in experiment [2], 0.0207 ± 0.0049.
Regarding “UCCUGGAUGUCGUUGCAUAGUAUUUAGUUA [g2:g18:cont:t1A]”, the results for the “pre-steady-state target cleavage rate” value in experiment [1] (setting [3]), in experiment [1] (setting [4]) and in experiment [2] were 0.164 ± 0.013, 0.0106 ± 0.0029 and 0.00621 ± 0.0026, respectively.
As for UCCUGGAUGUCCUUGCAUAGUAUUUAGUUUA, the figures for the “pre-steady-state target cleavage rate” value in experiment [1] (setting [3]), in experiment [1] (setting [4]) and in experiment [2] were 0.104 ± 0.015, 0.00891 ± 0.0035 and 0.00634 ± 0.003, respectively.
For UCCUGGAUGAACUUGCAUAGUAUUUAGUUA, the figures for the “pre-steady-state target cleavage rate” value in experiment [1] (setting [3]), in experiment [1] (setting [4]) and in experiment [2] were 0.128 ± 0.013, 0.00751 ± 0.0026 and 0.0179 ± 0.0064, respectively.
In the case of UCCUCCUACACCUUGCUUAGUAUUUAGUUA, the “pre-steady-state target cleavage rate” value stood at 0.193 ± 0.022 in experiment [1] (setting [3]), 0.00665 ± 0.0019 in experiment [1] (setting [4]) and 0.00914 ± 0.0039 in experiment [2].
Consider UCCUGGUACAUCUUGCAUAGUAUUUAGUUA, for which the “pre-steady-state target cleavage rate” value in experiment [1] (setting [3]) turned out to be 0.237 ± 0.018; in experiment [1] (setting [4]) it was 0.00962 ± 0.0032; in experiment [2], 0.0254 ± 0.01.
For UCCUGCUACAGCUUGCAUAGUUAUUAGUUA, the “pre-steady-state target cleavage rate” value came out at 0.0372 ± 0.013 in experiment [1] (setting [3]), 0.00337 ± 0.002 in experiment [1] (setting [4]) and 0.00354 ± 0.0022 in experiment [2].
Consider UCCUGGAAGAGCUUGCAUAGUAUUUAGUUA, for which the entries for the “pre-steady-state target cleavage rate” value in experiment [1] (setting [3]), in experiment [1] (setting [4]) and in experiment [2] were 0.223 ± 0.014, 0.0115 ± 0.0029 and 0.0725 ± 0.016, respectively.
In the case of UCCUGGAUCAGCAUGCAUAGUAUUUAGUAA, the “pre-steady-state target cleavage rate” value was determined as 0.246 ± 0.012 in experiment [1] (setting [3]), 0.00355 ± 0.0026 in experiment [1] (setting [4]) and 0.00497 ± 0.0029 in experiment [2].
In the case of UCCUCCUACAGCUUGCAUAGUUUUUAGUUA, the “pre-steady-state target cleavage rate” value stood at 0.0632 ± 0.011 in experiment [1] (setting [3]), 0.00455 ± 0.0023 in experiment [1] (setting [4]) and 0.00894 ± 0.003 in experiment [2].
On to UCCUGGAUCAGCUUGCAUAGUAUUUAGUGUA, for which the “pre-steady-state target cleavage rate” value amounted to 0.271 ± 0.023 in experiment [1] (setting [3]), 0.00832 ± 0.0026 in experiment [1] (setting [4]) and 0.0168 ± 0.0061 in experiment [2].
With UCCUGCUUCAGCUUGCAUAGUAUUUACUUA, the “pre-steady-state target cleavage rate” value in experiment [1] (setting [3]) is 0.116 ± 0.021; in experiment [1] (setting [4]) it was 0.00294 ± 0.0023; in experiment [2], 0.00411 ± 0.0037.
In the case of UCCUGCUUCAGCUUGCAUUGUAUUUAGUUA, the results for the “pre-steady-state target cleavage rate” value in experiment [1] (setting [3]), in experiment [1] (setting [4]) and in experiment [2] were 0.218 ± 0.013, 0.0103 ± 0.0023 and 0.0233 ± 0.0065, respectively.
The matching figures for UCCUCCAACAGCUUGCAAAGUAUUUAGUUA: 0.155 ± 0.01, 0.00656 ± 0.0019 and 0.0132 ± 0.0038.
Turning to UCCUCCUACAGCUCGCAUAGUAUUUAGUUA, the “pre-steady-state target cleavage rate” value was determined as 0.288 ± 0.019 in experiment [1] (setting [3]), 0.0109 ± 0.0027 in experiment [1] (setting [4]) and 0.0845 ± 0.019 in experiment [2].
Regarding UCCUGGUACAGCUUGCAUAGUAUAUAGUUA, the “pre-steady-state target cleavage rate” value is 0.274 ± 0.041 in experiment [1] (setting [3]), 0.00795 ± 0.0034 in experiment [1] (setting [4]) and 0.00533 ± 0.0027 in experiment [2].

For the origin of these results see the supplement of paper PMC10338343.
